Results filed as inconclusive are left out. Activity calls are given as the source filed them.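 How the source made its calls, unless noted: active means viability at or under a set limit in both replicates, limit being median viability minus 3 SD (cut at about 48% in these data, passing the limit was not always enough); inconclusive means at or under the limit in just one replicate; inactive means at or above the limit in both replicates.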
Tests used:
[1] = Her2 expression decrease, cell viability multiplex – SKBR3 breast tumor cells, AlphaScreen, ATP viability, primary screen (AID 461;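 active means Her2 level under about 52% in both replicate screens, with viability over 70% of control, limit read from the data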;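 on Her2 level: lower value means less Her2 protein in the cells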;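 on viability: percent of carrier control wells set as 100% viability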); conditions: SKBR3 Her2 protein level, 18-24 h, measured here: SKBR3 viability, ATP luminescence, at 10 µM
[2] = target: Receptor tyrosine-protein kinase erbB-2 (Homo sapiens) (UniProt P04626); assay: as above; conditions: 18-24 h, at 10 µM, stronger effect = lower value
[3] = reduced viability of SK-BR-3 breast cancer cells – cell-based, 24 h, human, pilot screen (AID 572;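 active means viability at or below 10% of carrier control in both of two separate runs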;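 further: compound exposure lasted between 18 and 24 h rather than exactly 24 h; 100% = carrier-treated control wells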); conditions: SK-BR-3 viability, CellTiter-Glo luminescence, at 10 µM, stronger effect = lower value
[4] = HUVEC growth inhibition – cell-based, human, primary screen (AID 575;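 active means viability at or below 30% in both replicate assays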;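 further: 100% = median of untreated cell wells with 0.1% DMSO on each plate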); conditions: HUVEC proliferation, CellTiter-Glo luminescence, 72 h; at 10 µM; stronger effect = lower value
[5] = H69AR cell proliferation blockers – human, duplicate replicates, primary screen (AID 580); conditions: H69AR lung tumor cells viability, ATP luminescence, 72 h; at 10 µM; stronger effect = lower value;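 further: 100% = mean luminescence of untreated wells and 0% = no signal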
[6] = MRP1 drug-resistance reversers in H69AR cells – cell-based, doxorubicin co-treatment, pilot screen (AID 601;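 active means viability loss from added drug above about 55%, and viability with drug at most 40%, in both replicates, limit read from the data, passing the limit was not always enough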); conditions: CellTiter-Glo, 72 h, at 10 µM; for differential viability (reversal): stronger effect = higher value
[7] = yeast transport mutant growth inhibition pilot in 384-well plates, post-Golgi transport modulator project (AID 636; in the data active means inhibition above about 31%); conditions: absorbance 615 nm, about 18 h, stronger effect = higher value
[8] = growth suppression of yeast trafficking mutant, preliminary HTS, modulators of trafficking downstream of Golgi apparatus project, 1536-format plate, OD 615 nm (AID 637; in the data active means inhibition above about 30%); conditions: yeast transport mutant growth, absorbance 615 nm, 18 h; stronger effect = higher value
[9] = S. cerevisiae growth inhibition in permissive medium (OD615), pilot counter-assay for S. cerevisiae lifespan shortening project, permissive growth control (AID 705;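 active means growth inhibition above 25% in both replicates, a cutoff set 3 SD above the mean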); conditions: OD615, 24 h, at 10 µM, stronger effect = higher value
[10] = S. cerevisiae growth inhibition in restrictive medium, OD615, pilot screen, restrictive growth control, yeast lifespan reduction project (AID 706;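 active means growth inhibition above a set limit, 3 SD over mean compound inhibition, in both replicates, cut at about 43% in these data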;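 further: modified DeaD lifespan yeast strain shifted to restrictive glucose medium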); conditions: OD615, 48 h, at 10 µM, stronger effect = higher value
[11] = doxorubicin toxicity protection in MRP-1 cells – H69AR cells, CellTiter-Glo, duplicate, MRP-1 activator project, pilot screen (AID 807;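 active means viability increase at or above a cutoff of the median across tested compounds plus 3 SD, cut at about 8.5% in these data, passing the limit was not always enough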;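 further: compound pretreatment 18-22 h then 72 h combined with doxorubicin; 0% = doxorubicin alone and 100% = vehicle without doxorubicin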); conditions: H69AR viability with doxorubicin, CellTiter-Glo luminescence; at 10 µM; stronger effect = higher value
[12] = viability of HCT116 without oncogenic beta-catenin – human colon tumor cells, pilot screen (AID 823;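 active means cell viability at or below a set limit in both duplicate runs, the limit being the all-compound median minus 4 SD, cut at about 23% in these data, passing the limit was not always enough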;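 further: 0% = wells killed by 20 µM Hyamine and 100% = untreated DMSO cell wells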); conditions: HCT116 beta-catenin knockout viability, CellTiter-Glo, 60 h; at 10 µM; stronger effect = lower value
[13] = viability of PTEN-null HCT116 cells – cell-based, HCT116 clonal line, CellTiter-Glo, pilot screen (AID 824;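 active means viability at or below 27.92% in each of two runs, the all-compound median minus 4 SD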;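 further: 0% = 20 µM Hyamine control and 100% = vehicle cell control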); conditions: HCT116 PTEN-deleted viability, 60 h, at 10 µM, stronger effect = lower value
[14] = RAM pathway blockade in budding yeast – dse1pr::URA3 reporter, 5-FOA selection, pilot screen (AID 869;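 active means inhibition over a set limit, the all-compound mean plus 3 SD, in both replicate runs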;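 further: 0% = DMSO wells with no growth and 100% = 10 µM 1-NA-PP1 with full growth; RAM network block rescues cells from 5-FOA so hits raise OD615 growth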); conditions: S. cerevisiae dse1pr::URA3 5-FOA growth, OD615, 2 d; at 10 µM; stronger effect = higher value; strain carries analog-sensitive mutant Cbk1 kinase
[15] = RAM signaling pathway blockade in yeast – S. cerevisiae, Pdr1DBD-CYC8 efflux-inhibited sensitized strain, primary screen (AID 1298;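 active means RAM network inhibition above 8.4% in each of two replicates, 3 SD over the compound average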;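 further: 0% = DMSO untreated cells without growth and 100% = 10 µM 1-NA-PP1 full growth; higher means more yeast growth rescued from 5-FOA killing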); conditions: S. cerevisiae cbk1-as DSE1-URA3 strain, 5-FOA growth OD615, 2 d; at 50 µM; stronger effect = higher value
[16] = H69AR cells + 2 uM doxorubicin, measured here: viability with 2 uM doxorubicin, stronger effect = lower value
[17] = H69AR cells, compound alone cytotoxicity

Receptor tyrosine-protein kinase erbB-2 (Homo sapiens), sequence (P04626 whole entry, looked up): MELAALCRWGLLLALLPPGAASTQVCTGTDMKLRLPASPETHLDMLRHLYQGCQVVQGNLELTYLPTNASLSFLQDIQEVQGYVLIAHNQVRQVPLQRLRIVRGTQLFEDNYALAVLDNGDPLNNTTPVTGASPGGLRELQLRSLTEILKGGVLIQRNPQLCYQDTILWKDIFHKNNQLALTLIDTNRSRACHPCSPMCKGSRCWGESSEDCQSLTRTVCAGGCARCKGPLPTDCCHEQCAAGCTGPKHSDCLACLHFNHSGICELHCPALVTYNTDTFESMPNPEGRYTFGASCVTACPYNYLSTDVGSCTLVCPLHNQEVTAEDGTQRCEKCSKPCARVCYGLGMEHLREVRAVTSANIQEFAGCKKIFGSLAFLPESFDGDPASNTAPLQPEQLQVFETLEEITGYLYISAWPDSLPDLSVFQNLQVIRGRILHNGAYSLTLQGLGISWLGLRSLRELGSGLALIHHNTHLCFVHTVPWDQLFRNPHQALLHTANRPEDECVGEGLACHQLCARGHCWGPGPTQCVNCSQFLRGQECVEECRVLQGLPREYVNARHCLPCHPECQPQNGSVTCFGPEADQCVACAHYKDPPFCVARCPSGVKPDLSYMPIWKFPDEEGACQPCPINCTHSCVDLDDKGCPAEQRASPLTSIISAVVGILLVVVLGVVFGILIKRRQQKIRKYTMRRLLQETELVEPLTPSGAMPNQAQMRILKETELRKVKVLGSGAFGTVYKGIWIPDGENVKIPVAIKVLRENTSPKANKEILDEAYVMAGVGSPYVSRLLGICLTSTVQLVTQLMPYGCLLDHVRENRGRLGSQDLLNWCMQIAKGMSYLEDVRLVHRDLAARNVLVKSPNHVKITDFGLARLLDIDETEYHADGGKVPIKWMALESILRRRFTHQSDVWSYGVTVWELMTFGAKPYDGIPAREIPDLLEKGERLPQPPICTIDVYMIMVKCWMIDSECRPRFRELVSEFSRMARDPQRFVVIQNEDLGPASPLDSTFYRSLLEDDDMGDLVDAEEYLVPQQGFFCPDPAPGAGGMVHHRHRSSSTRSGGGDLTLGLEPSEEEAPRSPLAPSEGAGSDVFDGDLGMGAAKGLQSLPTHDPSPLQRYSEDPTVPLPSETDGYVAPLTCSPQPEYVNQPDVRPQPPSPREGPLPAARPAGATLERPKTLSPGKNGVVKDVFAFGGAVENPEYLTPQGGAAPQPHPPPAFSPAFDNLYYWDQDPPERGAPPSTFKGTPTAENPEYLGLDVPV

O=C1CC(c2cccnc2)c2cc3c(cc2N1)OCO3 (stereo not drawn)
99.5%: viability [1]
inactive: Her2 level [2] 108% | viability [3] 99.5% | viability [4] 88.7% | viability [5] 104% | differential viability (reversal) ([6]; H69AR cells + 2 uM doxorubicin) 18.4% | inhibition [7] -0.13% | inhibition [8] -9.18% | growth inhibition [9] -2.55% | growth inhibition [10] 1.1% | viability increase [11] -1.75% | viability [12] 105% | viability [13] 99.8% | inhibition [14] 1.17% | RAM network inhibition [15] 0.51%
85.7%: viability [6, 16]
104%: viability [6, 17]

O=C(C1CCCN(S(=O)(=O)c2cccnc2)C1)N1CCn2c1nc1ccccc12 (stereo not drawn)
95.8%: viability [6, 17]
86.1%: viability [6, 16]
90.5%: viability [1]
inactive: Her2 level [2] 103% | viability [3] 90.5% | viability [4] 105% | viability [5] 95.8% | differential viability (reversal) ([6]; H69AR cells + 2 uM doxorubicin) 9.65% | inhibition [7] 0.51% | inhibition [8] -0.33% | growth inhibition [9] 5.56% | growth inhibition [10] 4.04% | viability increase [11] 0.72% | viability [12] 101% | viability [13] 99.3% | inhibition [14] 0.46% | RAM network inhibition [15] 1.55%

Nc1cc(N)cc(-c2nc3ccccc3o2)c1
inactive: Her2 level [2] 106% | viability [3] 100% | viability [4] 87.3% | viability [5] 93.7% | differential viability (reversal) ([6]; H69AR cells + 2 uM doxorubicin) 19.1% | inhibition [7] -2.4% | inhibition [8] 3.17% | growth inhibition [9] 1.61% | growth inhibition [10] 6.39% | viability increase [11] -0.39% | viability [12] 100% | viability [13] 95.4% | inhibition [14] 2.14% | RAM network inhibition [15] 0.61%
74.7%: viability [6, 16]
93.7%: viability [6, 17]
100%: viability [1]

O=C1CCCc2c1cc(C(=O)NCCCN1CCOCC1)c(=O)n2-c1ccc(Cl)cc1
97%: viability [1]
82.5%: viability [6, 16]
inactive: Her2 level [2] 95.5% | viability [3] 97% | viability [4] 89.9% | viability [5] 93.1% | differential viability (reversal) ([6]; H69AR cells + 2 uM doxorubicin) 10.6% | inhibition [7] -5.07% | inhibition [8] 0.83% | growth inhibition [9] -14.6% | growth inhibition [10] -19.1% | viability increase [11] -2.29% | viability [12] 100% | viability [13] 104% | inhibition [14] 1.44% | RAM network inhibition [15] 2%
93.1%: viability [6, 17]

Cc1onc(-c2ccccc2Cl)c1C(=O)N1CCc2ccccc21
87.5%: viability [1]
inactive: Her2 level [2] 78.5% | viability [3] 87.5% | viability [4] 80.9% | viability [5] 79% | differential viability (reversal) ([6]; H69AR cells + 2 uM doxorubicin) -9.1% | inhibition [7] -1.82% | inhibition [8] -5.5% | growth inhibition [9] -1.1% | growth inhibition [10] -8.1% | viability increase [11] -3.41% | viability [12] 82.8% | viability [13] 87.1% | inhibition [14] 2.23% | RAM network inhibition [15] 7.99%
79%: viability [6, 17]
88.1%: viability [6, 16]

CC1CCCN(C(=O)C23CCC(C)(C(=O)C2)C3(C)C)C1 (stereo not drawn)
99%: viability [1]
92.6%: viability [6, 16]
108%: viability [6, 17]
inactive: Her2 level [2] 92% | viability [3] 99% | viability [4] 103% | viability [5] 108% | differential viability (reversal) ([6]; H69AR cells + 2 uM doxorubicin) 15.3% | inhibition [7] -2.43% | inhibition [8] -3.17% | growth inhibition [9] -7.46% | growth inhibition [10] -8.69% | viability increase [11] -2.08% | viability [12] 97.7% | viability [13] 102% | inhibition [14] -0.565% | RAM network inhibition [15] 4.55%

CC1NC2(C(=O)N(Cc3ccccc3)c3ccccc32)C2C(=O)N(c3ccccc3)C(=O)C12 (stereo not drawn)
92.9%: viability [6, 16]
inactive: Her2 level [2] 100% | viability [3] 120% | viability [4] 95.5% | viability [5] 93.5% | differential viability (reversal) ([6]; H69AR cells + 2 uM doxorubicin) 0.575% | inhibition [7] -4.13% | inhibition [8] 1% | growth inhibition [9] -5.06% | growth inhibition [10] -14.4% | viability increase [11] 1.77% | viability [12] 97.1% | viability [13] 104% | inhibition [14] 0.29% | RAM network inhibition [15] 3.53%
120%: viability [1]
93.5%: viability [6, 17]

Cc1nnc(NC(=O)CSc2nc3c(c(=O)n2C)SC(C)C3)s1 (stereo not drawn)
89%: viability [1]
84.8%: viability [6, 17]
inactive: Her2 level [2] 80% | viability [3] 89% | viability [4] 79.4% | viability [5] 84.8% | differential viability (reversal) ([6]; H69AR cells + 2 uM doxorubicin) 4.81% | inhibition [7] -6.27% | inhibition [8] 4.17% | growth inhibition [9] -11.1% | growth inhibition [10] -18.2% | viability increase [11] 0.31% | viability [12] 104% | viability [13] 99.6% | inhibition [14] 2.09% | RAM network inhibition [15] 9.95%
80%: viability [6, 16]

CCOc1ccc(NC(=O)CSc2nnc(COc3c(C)cccc3C)o2)cc1
80.6%: viability [6, 17]
95%: viability [1]
inactive: Her2 level [2] 102% | viability [3] 95% | viability [4] 86.7% | viability [5] 80.6% | differential viability (reversal) ([6]; H69AR cells + 2 uM doxorubicin) -5.7% | inhibition [7] -4.93% | inhibition [8] -2.83% | growth inhibition [9] -9.38% | growth inhibition [10] -14.3% | viability increase [11] -1.9% | viability [12] 98.9% | viability [13] 98.3% | inhibition [14] 3.71% | RAM network inhibition [15] 8.74%
86.3%: viability [6, 16]

— PubChem BioAssay
